Assay results: the supplement of paper PMC9254222
The full ranking holds about 1,100 compounds; the median of “Wnt reporter firefly/Renilla luciferase ratio relative to plate median” is about 1.1, and the highest 2% start at about 1.6. For the sample, the highest values were picked, then their nearest neighbours and some compounds at random.

Test system: HEK293T (UBE3A T485A transfected, BAR Wnt reporter)
Assay: Wnt reporter firefly/Renilla luciferase ratio relative to plate median (fold (linear ratio)); higher = more Wnt/beta-catenin reporter activation
Settings: 24 h
How it was run: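 HEK293T cells were seeded at 4500 cells/well in white 384-well plates and grown in DMEM with 10% FBS at 37°C and 5% CO2. The cells were transfected using Fugene 6 with a BAR firefly luciferase Wnt reporter, TK-Renilla and an expression plasmid, and four hours later robots added the chemicals at 0.01–100 uM for 24 h before a Dual-Glo luciferase readout. Wnt activity was taken as the firefly/Renilla ratio and cell health as raw Renilla, each median-centred per plate. Values are averages of four biological replicates.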

| SMILES | Wnt reporter firefly/Renilla luciferase ratio (concentration: 0.01 uM) | Wnt reporter firefly/Renilla luciferase ratio (concentration: 0.1 uM) | Wnt reporter firefly/Renilla luciferase ratio (concentration: 1 uM) | Wnt reporter firefly/Renilla luciferase ratio (concentration: 10 uM) | Wnt reporter firefly/Renilla luciferase ratio (concentration: 100 uM) |
| --- | --- | --- | --- | --- | --- |
| CCCCc1ccc2c(n1)[C@@H](c1ccc(OC)cc1C[C@H](C)C(=O)[O-])[C@H](C(=O)[O-])[C@H]2c1ccc2c(c1)OCO2.[Na+].[Na+] |  | 1.37 | 1.08 | 1.18 | 0.429 |
| CC(C)(C)c1cc(O)c(C(C)(C)C)cc1O [2,5-Di-tert-butylbenzene-1,4-diol] |  | 1.14 | 0.988 | 1.13 |  |
| CN1CCC(c2c(O)cc(O)c3c(=O)cc(-c4ccccc4Cl)oc23)C(O)C1 (stereo not drawn) [Flavopiridol] | 1.17 | 2 |  |  |  |
| Cc1ccc(N(C)C)cc1 [N,N,4-Trimethylaniline] |  | 1.08 | 1.2 | 1.06 | 0.933 |
| Cl.Clc1cc(Cl)c2c(c1)N=C1CCCCCN1C2 |  | 0.996 | 1.26 | 1.13 | 0.303 |
| CCCN(CCC)c1c([N+](=O)[O-])cc(C(F)(F)F)c(N)c1[N+](=O)[O-] [Prodiamine] | 1.16 | 1.47 | 1.2 | 1.2 | 1.29 |
| O=C(O)c1cn(C2CC2)c2cc(N3CCNCC3)c(F)cc2c1=O [Ciprofloxacin] | 0.979 | 0.853 | 1.01 | 0.882 | 1.74 |
| O=C(NO)C1(NS(=O)(=O)c2ccc(Oc3ccc(F)cc3)cc2)CCOCC1 |  | 1.18 | 0.992 | 0.736 | 0.244 |
| Oc1ccccc1 [Phenol] |  | 0.93 | 1.28 | 1.19 | 1.35 |
| OCC(CO)(CO)CO [Pentaerythritol] |  | 1.18 | 1.51 | 1.13 | 1.27 |
| CCN(Cc1cccc(S(=O)(=O)[O-])c1)c1ccc(C(=C2C=CC(=[N+](CC)Cc3cccc(S(=O)(=O)[O-])c3)C=C2)c2ccccc2S(=O)(=O)[O-])cc1.[Na+].[Na+] |  | 0.943 | 1.04 | 0.706 | 0.433 |
| C=C(C)C(=O)OCCC(F)(F)C(F)(F)C(F)(F)C(F)(F)C(F)(F)C(F)(F)F [Tridecafluorohexylethyl methacrylate] |  | 1.03 | 1.12 | 1.06 | 1.16 |
| Oc1ccc(C(c2ccc(O)cc2)C(Cl)(Cl)Cl)cc1 [2,2-Bis(4-hydroxyphenyl)-1,1,1-trichloroethane] | 1.02 | 1.3 | 0.957 | 0.541 |  |
| CC(C)C(=O)OCC(C)(C)C(OC(=O)C(C)C)C(C)C (stereo not drawn) [2,2,4-Trimethyl-1,3-pentanediol diisobutyrate] |  | 0.92 | 0.885 | 1.15 | 1.64 |
| O=C(O)c1ccccc1C(=O)OCc1ccccc1 [Monobenzyl phthalate] |  | 1.1 | 0.986 | 1.31 | 1.16 |
| CS(=O)(=O)O.Cc1cc(CCN2CCN(c3nsc4ccccc34)CC2)cc2c1NC(=O)CC2(C)C |  | 0.776 | 0.735 | 0.407 |  |
| [Cl-].c1ccc(C[n+]2cccc3ccccc32)cc1 [1-Benzylquinolinium chloride] |  | 0.993 | 0.903 | 1.05 |  |
| CC(C)(C)c1cccc(C(C)(C)C)c1O [2,6-Di-tert-butylphenol] |  | 1.12 | 1.01 | 1.3 | 1.72 |
| CCCCCCCCCCCCc1ccccc1S(=O)(=O)O [Dodecylbenzenesulfonic acid] |  | 1.14 | 1.13 | 1.2 | 1.04 |
